Compound activity deposited in PubChem BioAssay by National Center for Advancing Translational Sciences (NCATS).
LmPK inhibitor – inhibitors of Leishmania mexicana pyruvate kinase. purified LmPK, Kinase-Glo ATP luminescence, 1 h. Potency, µM (doses to about 57.5 µM), without a hit: at the top dose activity change, negative = inhibition, most hits filed as inhibitors. 0.37% of 290,000 active; further: potency means the concentration at half of the fitted maximal effect; on the % scale 0 is the no-effect control and ±100 the full control effect
Target sequence (Q27686 whole entry, looked up): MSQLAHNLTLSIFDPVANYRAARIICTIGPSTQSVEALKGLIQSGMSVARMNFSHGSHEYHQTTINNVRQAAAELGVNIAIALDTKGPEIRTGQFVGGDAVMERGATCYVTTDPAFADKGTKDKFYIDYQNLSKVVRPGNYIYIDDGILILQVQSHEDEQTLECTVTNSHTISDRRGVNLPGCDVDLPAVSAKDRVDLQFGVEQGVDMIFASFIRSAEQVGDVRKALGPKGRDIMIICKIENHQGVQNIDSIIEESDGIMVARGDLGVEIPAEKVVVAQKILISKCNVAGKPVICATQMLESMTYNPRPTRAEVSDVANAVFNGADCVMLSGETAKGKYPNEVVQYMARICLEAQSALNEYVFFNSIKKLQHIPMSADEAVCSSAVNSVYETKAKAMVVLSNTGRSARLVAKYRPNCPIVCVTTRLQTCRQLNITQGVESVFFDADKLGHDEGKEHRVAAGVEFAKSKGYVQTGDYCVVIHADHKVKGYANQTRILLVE
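0.1 nM LmPK, 0.5 mM PEP, 0.1 mM ADP; 50 mM imidazole pH 7.2, 7 mM MgCl2, 50 mM KCl; 1 h RT. Kinase-Glo luminescence readout, normalized to no-enzyme (full inhibition) and uninhibited wells.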
TbPYK inhibitor – inhibitors of Trypanosoma brucei pyruvate kinase. Q57TT1. TbPYK enzyme, Kinase-Glo Plus ATP luminescence, 45 min. Potency, µM (series often up to 76.8 µM), for inactives: at the top dose activity, negative = inhibition, most hits filed as inhibitors. 0.12% of 410,000 active. AID 624173; further: potency means the concentration at half of the fitted maximal effect; on the % scale 0 is the no-effect control and ±100 the full control effect; nearly all actives have a fitted effect of over 50% in size
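Luminescence from Kinase-Glo Plus, added after a 45-minute room-temperature reaction, served as the end-point read-out. The enzyme and substrate were preincubated with compound before ADP (130 uM final) initiated turnover. Concentration-effect curves came from normalized qHTS data.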
CHX counter – counter-screen for Shiga toxin inhibitors: cycloheximide protein synthesis inhibition; cell reporter, cycloheximide protein synthesis inhibition counterscreen; 12% of 300,000 active; max response, %; in the data active means max response mostly above about 13%, no sharp cut-off; inactive means mostly below about 14%; further: read at 38.3 µM for the half of the compounds with a filed dose; 0% is about no effect
FBPA Giardia inh – blocks Giardia fructose-bisphosphate aldolase activity; A8B2U2; purified Giardia FBPA; Potency, µM (top dose mostly 59.6 µM), for inactives: at the highest dose activity, negative = inhibition, hits mostly inhibitors; 0.71% of 290,000 active; AID 2451; further: potency means the concentration at half of the fitted maximal effect; on the % scale 0 is the no-effect control and ±100 the full control effect; nearly all actives have a fitted effect of over 55% in size
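Giardia FBPA (40 nM reagent) was preincubated 10 min at RT with compound (up to 57.5 uM final), then substrate plus GAPDH/TPI/NAD/arsenate coupling system with diaphorase/resazurin was added; resorufin fluorescence (525/598 nm) was read after 20 min.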
Sm TGR block – blocks Schistosoma mansoni thioredoxin glutathione reductase; Q962Y6; purified TGR, DTNB reduction, TNB absorbance 405 nm; Potency, µM (highest dose often 114 µM), for the others: at the top dose activity change, negative = inhibition, usual class: inhibitors; 3% of 360,000 active; AID 485364; further: potency means the concentration at half of the fitted maximal effect; on the % scale 0 is the no-effect control and ±100 the full control effect; nearly all actives have a fitted effect of over 60% in size
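First, TGR (20 nM dispensed) and NADPH were mixed with compound. Second, a 15 min room-temperature incubation followed. Third, further NADPH and then DTNB were added to start the reaction. Finally, TNB absorbance was monitored kinetically.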
Shiga inhibitor – blocks Shiga toxin action in Vero cells | Vero cells, Shiga toxin protein synthesis inhibition reporter | inhibition, % at 38.7 µM | 9.2% of 290,000 active | AID 2315; in the data active means inhibition mostly above about 28%, no sharp cut-off; inactive means mostly below about 43%; further: 0% is about no effect
* hit, by the source's call. The entries come from a sample that favours hits as a whole. Unless noted, the call rests on the fitted dose curve; in most records, active means well fitted curve in the direction sought with a large enough effect; inconclusive means small, poorly fitted or top-dose-only effect, or another doubt; inactive means no such curve, though single readings can be large; an effect the other way counts as inactive or inconclusive.

Screening COc1cccc(-c2cc(C(F)(F)F)n3ncc(C(=O)O)c3n2)c1 returned LmPK inhibitor 4%, TbPYK inhibitor -7%, CHX counter -2, FBPA Giardia inh 0%, Sm TGR block -1% and Shiga inhibitor -14.
Screening C/C=C\C=C/C(=O)Nc1cccc(C2=NOC3(C2)C[C@H](C(N)=O)N(C(=O)CC)C3)c1 (some centres not stated) returned LmPK inhibitor 5%, TbPYK inhibitor -20%, CHX counter 0, FBPA Giardia inh -19%, Sm TGR block 1.8µM* and Shiga inhibitor -2.
`COc1ccc(/C=C/C(=O)OCC(=O)N2c3ccccc3CC2C)cc1` (configuration not stated) gave TbPYK inhibitor -11%.
`COCCOC(=O)c1[nH]c2c(c1C)C(=O)CC(c1cccs1)C2` (configuration not stated) gave LmPK inhibitor -2%, TbPYK inhibitor 0%, CHX counter 20*, FBPA Giardia inh -1%, Sm TGR block -1% and Shiga inhibitor -4.
COc1cc(OC)c(OC)cc1/C=N/n1c(C)nc2ccccc2c1=O was read as LmPK inhibitor 0%, TbPYK inhibitor -1%, CHX counter -2, FBPA Giardia inh 13%, Sm TGR block -9% and Shiga inhibitor 29.
N=c1oc2ccccc2cc1C(=O)Nc1cccc(F)c1 was read as LmPK inhibitor -3%, TbPYK inhibitor -1%, CHX counter 41*, FBPA Giardia inh 0%, Sm TGR block 0% and Shiga inhibitor 73*.
Screening COn1c(=O)c(-c2cccs2)[n+]([O-])c2ccccc21 returned LmPK inhibitor 0%, TbPYK inhibitor 6%, CHX counter 20*, FBPA Giardia inh -3%, Sm TGR block inconclusive and Shiga inhibitor 49.
`CCCC(C(=O)NC(C)(C)C)N(C(=O)c1snc(C(N)=O)c1N)c1ccc2c(c1)OCCO2` (configuration not stated) gave LmPK inhibitor -2%, TbPYK inhibitor -1%, CHX counter 56*, FBPA Giardia inh 0%, Sm TGR block -9% and Shiga inhibitor 114*.
For CCOc1ccc(-c2cc(C(=O)NCCc3ccc(C)cc3)c3ccccc3n2)cc1 the results were TbPYK inhibitor 0% and Sm TGR block 5%.
`CN1CCN(/N=C/c2nc(-c3ccccc3Cl)n3ccccc23)CC1` gave LmPK inhibitor -1%, TbPYK inhibitor 8%, CHX counter -2, FBPA Giardia inh -9%, Sm TGR block -20% and Shiga inhibitor -12.
`COC(=O)[C@@]1(Cc2ccc(OC)cc2)[C@H]2c3cc(C(=O)N(C)C)n(Cc4cc(C)n(C)n4)c3C[C@H]2CN1C(=O)c1ccccc1` gave FBPA Giardia inh 0%.
CCCC(=O)Nc1nnc(SCc2cc(=O)c3ccc(C)cc3[nH]2)s1 was read as TbPYK inhibitor 1% and Sm TGR block -7%.
`CS/C(=C/[N+](=O)[O-])Nc1cccc2c1C(C)CC2(C)C` (configuration not stated) gave LmPK inhibitor -6%, TbPYK inhibitor 3%, CHX counter 1, FBPA Giardia inh 8%, Sm TGR block 13µM* and Shiga inhibitor 18.
c1ccc(N2CCN(c3cnccn3)CC2)nc1 was read as LmPK inhibitor 0%, TbPYK inhibitor 0%, CHX counter -7, FBPA Giardia inh 0%, Sm TGR block 5% and Shiga inhibitor -11.
For Cc1ccc(CCNC(=O)c2cc3c(=O)n(C)c4ccccc4c3n2C)cc1 the results were TbPYK inhibitor 3% and Sm TGR block -10%.
`CN1CCc2cc3c(cc2[C@@H]1[C@@H]1C(=O)Oc2c1ccc1c2OCO1)OCO3` gave FBPA Giardia inh -7%.
Screening CCc1ccc(NC(=O)CSc2nnc(-c3cnccn3)n2C)cc1 returned LmPK inhibitor 1%, TbPYK inhibitor -11%, CHX counter 9, Sm TGR block 7% and Shiga inhibitor -4.
CCCNC(=O)CCSc1nc(-c2ccc3c(c2)OCO3)cc(C(F)(F)F)n1 was read as TbPYK inhibitor -1% and Sm TGR block 7%.
Screening COC(=O)CSc1nc(N)c2c3c(sc2n1)CCCC3 returned LmPK inhibitor 1%, TbPYK inhibitor -6%, CHX counter 16*, FBPA Giardia inh -6%, Sm TGR block inconclusive and Shiga inhibitor 46.
`Cc1ccc(/C(N)=N/OC(=O)CSc2ccccc2)cc1` gave LmPK inhibitor -2%, TbPYK inhibitor 5%, CHX counter 60*, FBPA Giardia inh -4%, Sm TGR block 1% and Shiga inhibitor 79*.
